Measurements from the supplement of paper PMC3334620.
Whole data set: some 33,000 sequences, median “E-score (-0.5 to 0.5)” near -0.016, cut for the highest 2% near 0.3. The list comes from a sample in which the highest values are over-represented; it also holds similar and randomly drawn sequences.

The sequences below were run against T1, Yer184c (UniProt P39961) (assay: PBM E-score (8-mer binding enrichment) (E-score (-0.5 to 0.5)); higher = stronger / more preferred TF binding). Settings: protein concentration: 100 nM; construct: GST-full length.
T1 sequence: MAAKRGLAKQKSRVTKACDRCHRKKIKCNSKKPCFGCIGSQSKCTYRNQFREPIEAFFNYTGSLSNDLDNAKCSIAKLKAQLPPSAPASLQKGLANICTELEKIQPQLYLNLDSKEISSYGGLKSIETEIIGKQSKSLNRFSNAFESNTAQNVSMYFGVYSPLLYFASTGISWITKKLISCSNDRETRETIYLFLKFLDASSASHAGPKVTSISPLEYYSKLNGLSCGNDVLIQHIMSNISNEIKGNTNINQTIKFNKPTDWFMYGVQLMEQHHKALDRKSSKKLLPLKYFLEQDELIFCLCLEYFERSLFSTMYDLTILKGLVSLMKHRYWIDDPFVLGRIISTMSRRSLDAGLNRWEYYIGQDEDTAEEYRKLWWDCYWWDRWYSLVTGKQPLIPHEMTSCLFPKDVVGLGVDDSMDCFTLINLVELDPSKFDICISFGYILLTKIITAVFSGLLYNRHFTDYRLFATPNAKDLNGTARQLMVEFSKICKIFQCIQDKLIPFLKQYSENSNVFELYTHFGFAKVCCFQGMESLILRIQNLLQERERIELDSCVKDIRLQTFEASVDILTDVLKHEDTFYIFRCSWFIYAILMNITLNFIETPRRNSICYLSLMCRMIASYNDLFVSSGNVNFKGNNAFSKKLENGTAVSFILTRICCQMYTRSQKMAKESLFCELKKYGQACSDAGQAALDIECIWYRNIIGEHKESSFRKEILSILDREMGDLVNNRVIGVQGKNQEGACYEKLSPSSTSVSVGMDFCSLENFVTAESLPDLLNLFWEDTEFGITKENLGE
Protocol: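 Universal 'all 10-mer' protein binding microarrays (Agilent AMADID 015681) probed with GST-tagged S. cerevisiae TFs (full-length or DBD) made by in vitro transcription/translation (PURExpress), about 100-200 nM. Bound TF was detected with fluorescent anti-GST. Each ungapped 8-mer (which stands for itself and its reverse complement) is scored by the PBM enrichment score (E-score), a modified Wilcoxon-Mann-Whitney statistic from -0.5 to +0.5, computed with the Universal PBM Analysis Suite. Scale: above 0.35 generally sequence-specific binding.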

Sequence | PBM E-score
GATAACAC | 0.0102
CTAACGGA | 0.284
CAATAGAG | -0.242
ATACGGAT | 0.196
GAGAGGAC | -0.128
GTTTAAAC | 0.32
AAATAAAT | 0.34
ACGAAAGC | 0.0461
GTACAATA | 0.188
CCGTTCAA | 0.197
GCCGAGCC | 0.34
CCGGACCG | 0.353
AGAGAACG | 0.0412
GAGCCGCC | 0.0613
AGAGTTTC | -0.0656
ATTCGGCA | 0.318
CTTGCCGA | 0.22
GAAGTAAC | 0.0995
AATATCCA | 0.17
ATCCGAGC | 0.219
TAAGCTAA | 0.138
AAGAGGCC | -0.172
CGGCCGCC | 0.209
CCGGAACC | 0.363
ACGGAAAT | 0.39

Sequence | PBM E-score
CAGTTGAC | -0.0401
AAAATGTA | -0.017
AAGAGAAT | 0.0316
GACCATAA | 0.0623
AGAGGTTG | -0.19
TAGATGGA | -0.162
GATTCGCA | 0.131
CCCACCTA | -0.241
ATCCCTAG | -0.0477
CCCACGAA | -0.0234
AACAAGAC | 0.105
AATTTTAA | 0.252
GAGCACCC | -0.141
GATAAAAA | 0.29
AATTCGGG | 0.103
CTTTACCC | 0.00954
AAATATAT | 0.305
CGGCAAGA | 0.317
GCGGCGCC | 0.299
AATTCCCG | 0.272
CGTGGCAA | -0.0803
CCGCCGCG | 0.172
AGTTTTAA | 0.159
CATCTGCA | -0.0527
AGTCCCAT | -0.173

Sequence | PBM E-score
ATCGGCCA | 0.125
GCAATAGA | -0.0314
TCGTGTCA | -0.0881
AAACCGGA | 0.306
AGCGGTGC | -0.168
CACCCCCA | -0.206
ACGCCGAA | 0.343
GGTATAAA | 0.16
CTCCGCAG | -0.136
ACGCCGTG | 0.0103
GTTCCGGA | 0.438
GATTCCGC | 0.0917
AACGGAAC | 0.333
AATTATCG | 0.305
GAGCCTAA | -0.0836
CTTCGGTA | 0.235
CTTTCCGC | 0.187
TGGTAAAA | 0.203
TTTATAAA | 0.348
CGGCTAGC | 0.24
GCGGAACC | 0.268
GTACGGAA | 0.28
AGCTGGAC | -0.0983
GTAGTGGA | 0.177
GGGCCGAC | 0.132

Sequence | PBM E-score
ACGAAGAA | 0.258
TGCCGACA | 0.222
CGCTTTTC | -0.0353
ATGGCCGG | 0.215
CTATATAG | -0.109
AAGGCCGG | 0.318
AGCCGGCT | 0.36
AATATTAA | 0.311
CGCCCGGA | 0.264
CCGCAAAC | 0.144
TATTCTAA | 0.181
GGCGCCGA | 0.337
ATCCGTTA | 0.367
GATCGCAC | -0.0597
CGATATTC | 0.155
CGGTCCGA | 0.335
GGCCGGCC | 0.384
GTCAACGA | -0.0301
ACCGGGAA | 0.28
GCGCCAAA | -0.00708
AGCGGTGA | -0.0103
TCCGTAAA | 0.303
CTTTGCCA | 0.034
CACTAGTC | -0.184
ATTTTTCG | 0.314

Sequence | PBM E-score
ACCCGCGG | 0.351
GAGCCGGA | 0.328
GTATCCCA | -0.0951
ATTGCCAG | -0.0205
AGTGCACT | 0.067
AAATATTA | 0.206
CCGGATTC | 0.33
TGGGCTAA | -0.147
AACCGGAC | 0.212
CAGGATAA | -0.0581
AAATCCGG | 0.394
GATGGACA | 0.183
CGGGTATA | 0.196
CTCGGAGA | 0.252
ATTGTTCC | 0.267
AGGATAGA | 0.0167
ATACTCTG | 0.006
CTTACTGC | -0.0955
GATTCGTA | 0.125
CCTTCAGC | -0.152
CCGATTCA | 0.0391
CGCGTAGC | -0.0173
CCGGCCGA | 0.431
CTACTGGA | -0.271
GTAGCTAA | -0.0505

Sequence | PBM E-score
ACCGGCGC | 0.226
ACAACCTA | -0.00165
CGGCTAGA | 0.306
CCCGGAAG | 0.259
ATAATAAA | 0.276
TGGAACCA | 0.138
CGAACTTC | 0.13
GCCGGGAA | 0.331
AGCTCGGG | 0.138
CCACCGGC | 0.146
CAGTAGAA | -0.069
ACCCGAGT | 0.0508
ACCCCGGA | 0.142
AGGAATTG | -0.0124
CCCCGAGC | -0.0347
AGTTAACC | -0.0162
TAACGGAA | 0.298
CAGGAAAC | 0.117
ACCGCATG | 0.0226
ACGGCCGA | 0.355
ATTTATCC | 0.314
CACATCCG | 0.282
TCAGCAAA | 0.158
ATCCGATC | 0.235
ACCGGCGA | 0.284

Sequence | PBM E-score
GAATCTGC | 0.12
AAGGAAAT | 0.107
CAGTAAAG | -0.177
CCGATGCA | 0.157
ATCGGAGA | 0.216
CTCTTTCC | -0.089
AGCCGAAA | 0.364
CGGCGGTA | 0.348
CCGGCCCA | 0.181
ATTCCGCC | 0.16
CAGTGGCC | -0.0943
CAAATACG | -0.00546
ACAAGTAC | 0.00537
TCCCGAAA | 0.196
GGTGCCGA | 0.266
AAACGCCG | 0.334
GCGGAGTA | 0.0105
CTGGCTGC | -0.198
GCTCCGGA | 0.367
AAGCCGAA | 0.389
CCCGAAAA | 0.263
AGGAGCGA | -0.0501
GTTAGAAA | 0.184
ACCCTAGC | -0.109
ATTTCTCA | 0.099

Sequence | PBM E-score
CGGATCAA | 0.318
CCGGGATA | 0.315
ACGCGGCC | -0.0466
ATAGCCGA | 0.299
ACTCGGAT | 0.268
ACCCGGGC | 0.233
AACAATAT | 0.352
CGCGTTGA | -0.00366
TAGCAGAA | 0.0545
CATAGCAG | -0.293
CTGCAACA | 0.152
CCCGAATA | 0.196
ATAACAAG | 0.209
CGGGAAAG | 0.138
GGGGGGAC | -0.445
CCTAAGTA | 0.106
TAGCCGCA | -0.0301
CCATTTCC | 0.13
ATCTCTAG | -0.118
CTGAATAA | 0.134
CAATTCCG | 0.315
ATTCGCCC | -0.127
ACTCGATA | 0.0187
AGGAATTA | 0.0841
ATTGTTCA | 0.112

Sequence | PBM E-score
ATCAGTAA | 0.166
ATTCCGAA | 0.388
ACCGAGAC | 0.0458
GACGCTTA | -0.148
ATGCTCTG | -0.178
AAACGATC | 0.161
TAGACCTA | -0.0542
AGTATCCA | -0.00531
AATTAATA | 0.407
CCGGGCCA | 0.14
GTTCCGAA | 0.369
TAAATTTA | 0.311
AAGTTCCG | 0.307
TGTCCAAA | 0.143
CGATCTGC | 0.0352
TAGTATGA | 0.129
GGCCGAAC | 0.305
AATTTCCC | 0.0065
ATTCTTCC | 0.083
GCTAGCGA | -0.147
CTCTCGTA | -0.204
